Experimental data taken from the supplement of paper PMC6555819.

Legend:
Assay in all cases: PBM binding z-score (relative to random genomic background probes); higher = stronger binding; sequences stand for … in GC…GCGATTGACAGCGTAGAATGAAGG
[1] = test system: FXR:RXRa (NR concentration 270 nM, RXRa partner concentration 90 nM)
In short: (§1)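 Binding buffer was PBS pH 7.4 with 2% milk, 0.02% Triton X-100, 1 mM DTT, 0.2 mg/mL BSA and 0.4 mg/ml salmon testes DNA. In it, ligand-free nuclear receptor dimers were incubated 1 h on custom Agilent 4×180K protein-binding microarrays carrying double-stranded probes. Antibodies against each partner (one per run) detected binding, and z-scores were calculated against random background probes after regression normalization of scanned fluorescence.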

[2] = test system: LXRa:RXRa (NR concentration 270 nM, RXRa partner concentration 90 nM)
In short: as §1

[3] = test system: LXRa homodimer (NR concentration 270 nM)
In short: as §1

[4] = test system: LXRb:RXRa (NR concentration 270 nM, RXRa partner concentration 90 nM)
In short: as §1

[5] = test system: LXRb homodimer (NR concentration 270 nM)
In short: as §1

[6] = test system: PPARa:RXRa (NR concentration 270 nM, RXRa partner concentration 90 nM)
In short: as §1

[7] = test system: PPARg:RXRa (NR concentration 180 nM, RXRa partner concentration 90 nM)
In short: as §1

[8] = test system: PPARg:RXRa 270nM:90nM, anti-RXR (NR concentration 270 nM, RXRa partner concentration 90 nM)
In short: as §1

[9] = test system: PPARg:RXRa 30nM:10nM, anti-RXR (NR concentration 30 nM, RXRa partner concentration 10 nM)
In short: as §1

[10] = test system: PPARg:RXRa 90nM:30nM, anti-RXR (NR concentration 90 nM, RXRa partner concentration 30 nM)
In short: as §1

[11] = test system: PPARg:RXRa DBDmut IVT, anti-RXR (DBD mutation: RXRa K156A/R161A, NR concentration 270 nM, RXRa partner concentration 90 nM)
In short: as §1

[12] = test system: PPARg:RXRa IVT, anti-PPARg (NR concentration 270 nM, RXRa partner concentration 90 nM)
In short: as §1

[13] = test system: PPARg DBDmut:RXRa IVT, anti-PPARg (DBD mutation: PPARg1 K132A/R137A, NR concentration 270 nM, RXRa partner concentration 90 nM)
In short: as §1

[14] = test system: PPARg DBDmut IVT, anti-PPARg (DBD mutation: PPARg1 K132A/R137A, NR concentration 270 nM)
In short: as §1

[15] = test system: PPARg homodimer (NR concentration 180 nM)
In short: as §1

[16] = test system: PXR:RXRa (NR concentration 270 nM, RXRa partner concentration 90 nM)
In short: as §1

[17] = test system: PXR homodimer (NR concentration 270 nM)
In short: as §1

[18] = test system: RARa:RXR (NR concentration 270 nM, RXRa partner concentration 90 nM)
In short: as §1

[19] = test system: RARa homodimer (NR concentration 270 nM)
In short: as §1

[20] = test system: RARb:RXRa (NR concentration 270 nM, RXRa partner concentration 90 nM)
In short: as §1

Row | Sequence | PBM binding z-score [1] | PBM binding z-score [2] | PBM binding z-score [3] | PBM binding z-score [4] | PBM binding z-score [5] | PBM binding z-score [6] | PBM binding z-score [7] | PBM binding z-score [8] | PBM binding z-score [9] | PBM binding z-score [10] | PBM binding z-score [11] | PBM binding z-score [12] | PBM binding z-score [13] | PBM binding z-score [14] | PBM binding z-score [15] | PBM binding z-score [16] | PBM binding z-score [17] | PBM binding z-score [18] | PBM binding z-score [19] | PBM binding z-score [20]
1 | GGAACGAGGGCAAAGTTGTTAGCATCTGTCGACG | 0.763 | 0.635 | -0.337 | 0.517 | -0.419 | 2.61 | 3.61 | 4.82 | 2.96 | 4.84 | 3.85 | 3.57 | 0.128 | -0.75 | 0.469 | 0.802 | 0.198 | 0.675 | 0.0341 | 2.31
2 | GCTAGTTGGACAGTAAAAGGTCACACACCGGTCG | 2.82 | 4.25 | 4.25 | 4.22 | 0.188 | 4.4 | 2.61 | 3.78 | 1.89 | 3.36 | 0.431 | 2.16 | -0.417 | -0.407 | 3.24 | 4.68 | 1.09 | 5.53 | 1.25 | 3.95
3 | TGTAGCAGGCCAGAGGGTCACTCAAGAGGTACGG | 0.921 | 0.677 | -0.568 | 0.665 | -1.21 | 2.15 | 1.51 | 2.46 | 0.493 | 1.83 | -1.03 | 1.1 | -0.559 | -0.849 | 0.876 | 1.39 | -0.159 | 2.51 | -0.395 | 2.35
4 | GCTTGTAGATCAAGGTTAAGAAGGACTAAGCTAA | 0.204 | 0.416 | -0.49 | 0.546 | -1.11 | 1.38 | 0.945 | 2.08 | 0.323 | 1.79 | 1.59 | 0.939 | -0.676 | 0.139 | -0.16 | 0.306 | -0.0751 | 0.701 | -0.375 | 0.923
5 | GCAATTAGTTGAAAGGGCAACCGAATGATTCTCG | 0.0908 | 0.491 | 0.0352 | 0.496 | -0.314 | 2.69 | 3.22 | 5.14 | 3.49 | 5.31 | 0.317 | 1.39 | 0.151 | 0.483 | 0.967 | 0.692 | 0.161 | 1.46 | 1.18 | 2.15
6 | TCATATAAGTAAACAGGTGAAAGTCCGTAAGTTA | 1.27 | 1.25 | 0.422 | 1.2 | 0.0139 | 1.55 | 1.32 | 2.57 | 4.41 | 3.57 | 3.11 | 1.31 | 0.554 | 1.07 | 1.13 | 1.09 | 0.507 | 1.19 | 1.75 | 0.383
7 | CTACCAAGGTGAACCAGGTCGTTGATTACTATTC | 0.862 | 1.52 | -0.0698 | 1.8 | -0.718 | 2.61 | 1.19 | 1.54 | 0.0677 | 0.58 | 2.39 | 3.12 | -0.252 | 0.258 | 1.51 | 1.93 | 0.659 | 2.14 | -0.266 | 1.92
8 | CCGACTGGGGCAAAGGTTACTATACTCAGTACGA | 1.1 | 1.13 | 0.145 | 1.83 | -0.765 | 4.86 | 10.7 | 8.89 | 8.85 | 9.45 | 4.92 | 5.73 | -0.179 | -0.335 | 1.41 | 1.93 | -0.04 | 3.21 | -0.0301 | 1.86
9 | GCGGCTGGGGCAAAGCAGGTTACCATAAGGTTGG | 0.63 | 0.104 | -0.673 | 0.159 | -0.912 | 0.636 | 0.139 | -0.304 | -0.825 | -0.577 | 0.344 | 0.597 | -2.01 | -1.49 | -0.191 | 0.338 | -0.584 | 0.776 | -1.18 | 1.07
10 | CGAACTAGGTCATCCAAGACAGTGAATACATTGA | 4.2 | 2.37 | 0.551 | 2.26 | 0.197 | 4.78 | 8.08 | 6.67 | 4.23 | 5.9 | 8.33 | 8.19 | 3.65 | 2.15 | 1.93 | 1.67 | 0.36 | 2.67 | 1.01 | 3.95
11 | CAAACTAGGTCAAAGGTCATAGTCGAGCCAACCA | 7.9 | 6.85 | 5.6 | 6.78 | 2.18 | 7.62 | 14 | 11.2 | 12.9 | 13.1 | 8.7 | 9.39 | 3.36 | 4.08 | 5.55 | 7.06 | 1.04 | 8.82 | 2.53 | 5.59
12 | ACAGACAGGAGATGAAGGTAACTCAGGCTATCAT | 0.323 | 0.193 | 0.173 | 0.229 | 0.489 | 0.00739 | 0.816 | 0.278 | 0.594 | 0.135 | -0.00945 | -0.0699 | 1.32 | 0.405 | 0.572 | 0.128 | 0.841 | 0.204 | 0.797 | 0.539
13 | GATACAGGGTCAAGGCCAGAGTCCGCGTATTGAT | 6.15 | 4.03 | -0.217 | 3.58 | 0.0048 | 5.35 | 5.26 | 5.31 | 1.52 | 3.89 | 2.59 | 3.9 | -0.201 | -0.204 | 1.62 | 3.79 | 0.344 | 4.03 | 0.185 | 4.39
14 | TCTCGGAGGACACGAAGGTCGGAGCTTTCCAGAG | 0.628 | -0.0853 | -0.898 | -0.334 | -1.43 | 0.339 | -0.0942 | 1.17 | 1.87 | 1.67 | 1.25 | 0.119 | -2.18 | -1.55 | -0.462 | 0.265 | -0.139 | 0.366 | -1.24 | 1.81
